Holding throughout (test): DAPPL (digital affinity profiling via proximity ligation, sequencing); 10 mM Tris-HCl pH 7.5, 50 mM NaCl, 1 mM DTT, 4% glycerol, room temperature, 30 min; GST-TFs on glutathione beads, 16-mer random dsDNA library, 0.1% formaldehyde crosslink after washing; high values mean tight binding
One experiment deals with T1, FEV (Homo sapiens, UniProt Q99581 1-238).
T1 sequence: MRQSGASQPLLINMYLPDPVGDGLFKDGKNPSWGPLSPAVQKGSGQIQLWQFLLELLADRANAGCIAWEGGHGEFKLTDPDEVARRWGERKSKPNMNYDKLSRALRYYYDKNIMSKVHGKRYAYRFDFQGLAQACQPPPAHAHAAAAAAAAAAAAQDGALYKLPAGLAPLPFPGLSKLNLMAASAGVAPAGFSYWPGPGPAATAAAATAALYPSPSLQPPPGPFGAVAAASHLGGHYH
The following applies: protein: recombinant; tags: N-terminal GST; dsDNA, one strand shown. An outline of the steps: (§1)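 Pools were built from human transcription factors expressed in yeast as GST fusions, captured on glutathione beads and DNA-barcoded, along with a tag-only sample. Incubation with 200 nmole of a 16-mer random double-stranded DNA library lasted 30 min at room temperature in Tris/NaCl/DTT/glycerol buffer, and was followed by washing, 0.1% formaldehyde crosslinking, proximity ligation, PCR amplification and Illumina NextSeq500 sequencing. Binding signal is the quotient of each hexamer's read frequency for a factor and its frequency for the tag-only sample.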

For another experiment, the target named is ETV5 (Homo sapiens, UniProt P41161 1-510). Conditions: protein: recombinant; tags: N-terminal GST; dsDNA, one strand shown. An outline of the steps:
as §1

The next experiment has as its target HSF1 (Homo sapiens, UniProt Q00613 1-529). The following applies: protein: recombinant; tags: N-terminal GST; chain copies: 3; dsDNA, one strand shown. An outline of the steps: as §1
The next experiment addresses T2, SPIC (Homo sapiens, UniProt Q8N5J4 1-248).
T2 sequence: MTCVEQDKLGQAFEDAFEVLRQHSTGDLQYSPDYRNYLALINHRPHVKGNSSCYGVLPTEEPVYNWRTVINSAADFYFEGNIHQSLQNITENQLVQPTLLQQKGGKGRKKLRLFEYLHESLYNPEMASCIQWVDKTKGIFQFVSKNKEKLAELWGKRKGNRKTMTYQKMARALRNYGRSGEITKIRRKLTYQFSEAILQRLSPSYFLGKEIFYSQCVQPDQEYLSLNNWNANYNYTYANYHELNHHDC
The following applies: protein: recombinant; tags: N-terminal GST; dsDNA, one strand shown. An outline of the steps: as §1

In the next experiment the target is ELF4 (Homo sapiens, UniProt Q99607 1-663). Conditions: protein: recombinant; tags: N-terminal GST; dsDNA, one strand shown. An outline of the steps: as §1
Sequence of ELF4 (Q99607 whole entry): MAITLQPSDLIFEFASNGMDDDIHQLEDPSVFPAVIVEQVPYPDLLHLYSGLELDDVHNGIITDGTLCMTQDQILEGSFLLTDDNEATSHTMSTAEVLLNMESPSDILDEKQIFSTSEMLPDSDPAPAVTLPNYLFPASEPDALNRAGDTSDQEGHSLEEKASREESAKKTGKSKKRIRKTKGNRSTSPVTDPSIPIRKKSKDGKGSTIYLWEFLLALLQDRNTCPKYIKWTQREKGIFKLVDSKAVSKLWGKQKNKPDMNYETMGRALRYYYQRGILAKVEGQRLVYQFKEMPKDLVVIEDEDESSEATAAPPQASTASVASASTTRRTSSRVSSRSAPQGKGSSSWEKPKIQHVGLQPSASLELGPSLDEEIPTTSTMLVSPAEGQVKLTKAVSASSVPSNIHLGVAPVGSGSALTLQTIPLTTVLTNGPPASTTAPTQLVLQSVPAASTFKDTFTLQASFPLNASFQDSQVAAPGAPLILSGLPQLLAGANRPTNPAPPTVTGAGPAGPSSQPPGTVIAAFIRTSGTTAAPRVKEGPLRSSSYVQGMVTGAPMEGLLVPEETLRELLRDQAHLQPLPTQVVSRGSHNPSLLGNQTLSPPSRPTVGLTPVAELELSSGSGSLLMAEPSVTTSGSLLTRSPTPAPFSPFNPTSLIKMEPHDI
In another experiment the target is T3, ELK4 (Homo sapiens, UniProt P28324-2 1-405).
T3 sequence: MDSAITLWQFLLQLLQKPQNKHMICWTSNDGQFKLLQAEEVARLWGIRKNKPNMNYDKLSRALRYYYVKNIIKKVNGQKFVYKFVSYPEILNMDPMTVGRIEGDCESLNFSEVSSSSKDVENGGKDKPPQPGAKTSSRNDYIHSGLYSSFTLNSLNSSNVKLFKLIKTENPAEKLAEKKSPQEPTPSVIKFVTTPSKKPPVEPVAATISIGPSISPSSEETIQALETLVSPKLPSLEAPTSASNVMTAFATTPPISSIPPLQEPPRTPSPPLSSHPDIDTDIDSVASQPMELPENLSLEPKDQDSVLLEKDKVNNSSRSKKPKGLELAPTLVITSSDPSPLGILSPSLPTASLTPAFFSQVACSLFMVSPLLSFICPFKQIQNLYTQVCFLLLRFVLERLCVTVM
The following applies: protein: recombinant; tags: N-terminal GST; dsDNA, one strand shown. An outline of the steps:
as §1

The next experiment concerns the target T4, ETV2 (Homo sapiens, UniProt O00321 1-342).
T4 sequence: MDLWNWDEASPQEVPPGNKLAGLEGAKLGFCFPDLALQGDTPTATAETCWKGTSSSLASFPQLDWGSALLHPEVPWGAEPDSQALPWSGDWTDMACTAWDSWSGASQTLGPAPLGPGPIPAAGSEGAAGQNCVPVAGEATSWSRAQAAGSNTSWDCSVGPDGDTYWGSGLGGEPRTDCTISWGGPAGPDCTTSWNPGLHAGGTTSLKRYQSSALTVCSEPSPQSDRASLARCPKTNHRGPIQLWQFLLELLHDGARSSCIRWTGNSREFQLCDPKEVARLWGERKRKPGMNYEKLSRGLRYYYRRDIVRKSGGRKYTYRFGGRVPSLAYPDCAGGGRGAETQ
Conditions: protein: recombinant; tags: N-terminal GST; dsDNA, one strand shown. An outline of the steps: as §1

The next experiment concerns the target T5, ELF3 (Homo sapiens, UniProt P78545 1-371).
T5 sequence: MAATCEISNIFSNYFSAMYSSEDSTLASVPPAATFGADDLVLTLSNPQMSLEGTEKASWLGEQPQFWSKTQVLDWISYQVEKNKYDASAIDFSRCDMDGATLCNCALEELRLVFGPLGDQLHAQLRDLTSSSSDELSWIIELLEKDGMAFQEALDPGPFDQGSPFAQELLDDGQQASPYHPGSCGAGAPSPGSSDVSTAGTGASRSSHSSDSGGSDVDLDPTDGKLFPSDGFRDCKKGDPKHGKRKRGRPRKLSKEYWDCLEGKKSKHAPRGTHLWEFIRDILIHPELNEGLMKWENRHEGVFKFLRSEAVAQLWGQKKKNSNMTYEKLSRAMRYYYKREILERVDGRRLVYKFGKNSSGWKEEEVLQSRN
Conditions: protein: recombinant; tags: N-terminal GST; dsDNA, one strand shown. Summed up:
as §1

In the next experiment the target is CRX (Homo sapiens, UniProt O43186 1-299). The following applies: protein: recombinant; tags: N-terminal GST; dsDNA, one strand shown. An outline of the steps:
as §1

Another experiment addresses ETV1 (Homo sapiens, UniProt P50549 1-477). Conditions: protein: recombinant; tags: N-terminal GST; dsDNA, one strand shown. Summed up: as §1
Another experiment has as its target T6, ERF (Homo sapiens, UniProt P50548 1-548).
T6 sequence: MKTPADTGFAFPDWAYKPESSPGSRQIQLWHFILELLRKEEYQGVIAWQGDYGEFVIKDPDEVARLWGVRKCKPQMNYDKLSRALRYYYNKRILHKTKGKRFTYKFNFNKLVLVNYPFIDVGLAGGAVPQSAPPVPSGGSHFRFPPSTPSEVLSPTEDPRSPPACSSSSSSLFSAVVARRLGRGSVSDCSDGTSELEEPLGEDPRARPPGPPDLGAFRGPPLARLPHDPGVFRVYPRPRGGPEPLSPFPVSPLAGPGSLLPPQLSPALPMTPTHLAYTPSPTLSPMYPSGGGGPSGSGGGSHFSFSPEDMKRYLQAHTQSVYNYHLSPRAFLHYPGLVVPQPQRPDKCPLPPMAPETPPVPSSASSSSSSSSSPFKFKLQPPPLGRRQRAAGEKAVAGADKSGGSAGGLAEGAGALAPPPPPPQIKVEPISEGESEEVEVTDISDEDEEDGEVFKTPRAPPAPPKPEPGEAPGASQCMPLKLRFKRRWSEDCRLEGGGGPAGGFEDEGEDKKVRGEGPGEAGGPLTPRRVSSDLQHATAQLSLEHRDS
The following applies: protein: recombinant; tags: N-terminal GST; dsDNA, one strand shown. An outline of the steps:
as §1

Another experiment concerns the target T7, ETV3L (Homo sapiens, UniProt Q6ZN32 1-361).
T7 sequence: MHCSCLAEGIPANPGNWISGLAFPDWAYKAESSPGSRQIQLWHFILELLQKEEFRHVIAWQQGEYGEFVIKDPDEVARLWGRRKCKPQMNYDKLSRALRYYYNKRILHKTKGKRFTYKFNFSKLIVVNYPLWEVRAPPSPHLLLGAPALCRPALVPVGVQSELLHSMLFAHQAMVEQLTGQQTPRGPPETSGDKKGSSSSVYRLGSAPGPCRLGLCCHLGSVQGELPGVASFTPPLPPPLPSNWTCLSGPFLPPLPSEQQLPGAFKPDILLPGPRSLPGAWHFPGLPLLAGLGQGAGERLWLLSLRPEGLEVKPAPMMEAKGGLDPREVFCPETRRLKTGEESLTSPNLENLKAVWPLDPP
Conditions: protein: recombinant; tags: N-terminal GST; dsDNA, one strand shown. Summed up:
as §1

Another experiment concerns the target T8, ETS2 (Homo sapiens, UniProt P15036 1-469).
T8 sequence: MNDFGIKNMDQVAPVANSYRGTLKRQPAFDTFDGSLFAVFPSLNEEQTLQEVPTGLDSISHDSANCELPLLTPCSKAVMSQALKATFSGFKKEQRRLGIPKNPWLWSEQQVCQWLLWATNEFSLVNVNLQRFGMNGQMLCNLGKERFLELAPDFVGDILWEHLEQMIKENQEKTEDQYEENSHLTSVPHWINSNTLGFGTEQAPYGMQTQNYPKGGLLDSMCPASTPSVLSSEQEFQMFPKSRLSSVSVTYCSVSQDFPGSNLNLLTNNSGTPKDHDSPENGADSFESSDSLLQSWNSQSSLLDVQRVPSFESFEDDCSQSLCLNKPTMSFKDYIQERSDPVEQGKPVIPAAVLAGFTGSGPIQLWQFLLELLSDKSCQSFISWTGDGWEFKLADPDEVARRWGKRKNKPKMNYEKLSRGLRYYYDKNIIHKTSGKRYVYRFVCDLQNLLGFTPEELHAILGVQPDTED
The following applies: protein: recombinant; tags: N-terminal GST; dsDNA, one strand shown. An outline of the steps: as §1

The target in another experiment is T9, SPDEF (Homo sapiens, UniProt O95238 1-335).
T9 sequence: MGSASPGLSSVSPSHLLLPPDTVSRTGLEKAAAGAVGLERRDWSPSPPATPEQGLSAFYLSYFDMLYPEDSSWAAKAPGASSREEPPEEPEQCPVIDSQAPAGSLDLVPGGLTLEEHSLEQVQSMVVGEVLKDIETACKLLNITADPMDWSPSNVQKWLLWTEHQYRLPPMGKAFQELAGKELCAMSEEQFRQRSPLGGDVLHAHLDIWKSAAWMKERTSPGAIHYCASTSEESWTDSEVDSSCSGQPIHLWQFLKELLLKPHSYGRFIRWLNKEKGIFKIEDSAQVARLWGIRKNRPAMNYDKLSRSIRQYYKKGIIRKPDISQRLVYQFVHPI
Conditions: protein: recombinant; tags: N-terminal GST; dsDNA, one strand shown. An outline of the steps: as §1

The target of a further experiment is T10, ETV7 (Homo sapiens, UniProt Q9Y603 1-341).
T10 sequence: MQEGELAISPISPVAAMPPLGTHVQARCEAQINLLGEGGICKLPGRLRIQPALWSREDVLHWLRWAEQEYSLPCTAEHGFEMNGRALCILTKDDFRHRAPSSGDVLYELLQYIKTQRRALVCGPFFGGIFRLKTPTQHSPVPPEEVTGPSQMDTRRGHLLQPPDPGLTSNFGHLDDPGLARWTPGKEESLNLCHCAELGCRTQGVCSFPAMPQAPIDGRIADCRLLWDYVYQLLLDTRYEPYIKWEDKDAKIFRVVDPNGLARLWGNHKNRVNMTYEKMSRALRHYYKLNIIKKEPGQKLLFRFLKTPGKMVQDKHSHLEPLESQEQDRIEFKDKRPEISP
The following applies: protein: recombinant; tags: N-terminal GST; dsDNA, one strand shown. An outline of the steps: as §1

A further experiment deals with T11, ELF5 (Homo sapiens, UniProt Q9UKW6-2 1-255).
T11 sequence: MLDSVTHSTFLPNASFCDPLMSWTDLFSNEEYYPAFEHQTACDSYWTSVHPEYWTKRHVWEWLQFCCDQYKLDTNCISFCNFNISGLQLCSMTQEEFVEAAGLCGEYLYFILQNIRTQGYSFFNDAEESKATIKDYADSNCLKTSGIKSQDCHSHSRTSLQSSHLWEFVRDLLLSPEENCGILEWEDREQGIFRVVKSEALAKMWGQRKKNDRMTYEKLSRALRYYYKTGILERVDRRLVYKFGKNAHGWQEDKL
Conditions: protein: recombinant; tags: N-terminal GST; dsDNA, one strand shown. An outline of the steps: as §1

A further experiment deals with T12, ETV3 (Homo sapiens, UniProt P41162-2 1-143).
T12 sequence: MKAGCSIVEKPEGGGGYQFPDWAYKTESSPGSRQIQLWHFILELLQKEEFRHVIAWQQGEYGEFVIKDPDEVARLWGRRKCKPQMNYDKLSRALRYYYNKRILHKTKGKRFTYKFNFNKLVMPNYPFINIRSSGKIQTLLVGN
The following applies: protein: recombinant; tags: N-terminal GST; dsDNA, one strand shown. An outline of the steps:
as §1

The next experiment concerns the target ETV6 (Homo sapiens, UniProt P41212 1-452). The following applies: protein: recombinant; tags: N-terminal GST; dsDNA, one strand shown. Summed up:
as §1

Sequence of ETV1 (P50549 whole entry): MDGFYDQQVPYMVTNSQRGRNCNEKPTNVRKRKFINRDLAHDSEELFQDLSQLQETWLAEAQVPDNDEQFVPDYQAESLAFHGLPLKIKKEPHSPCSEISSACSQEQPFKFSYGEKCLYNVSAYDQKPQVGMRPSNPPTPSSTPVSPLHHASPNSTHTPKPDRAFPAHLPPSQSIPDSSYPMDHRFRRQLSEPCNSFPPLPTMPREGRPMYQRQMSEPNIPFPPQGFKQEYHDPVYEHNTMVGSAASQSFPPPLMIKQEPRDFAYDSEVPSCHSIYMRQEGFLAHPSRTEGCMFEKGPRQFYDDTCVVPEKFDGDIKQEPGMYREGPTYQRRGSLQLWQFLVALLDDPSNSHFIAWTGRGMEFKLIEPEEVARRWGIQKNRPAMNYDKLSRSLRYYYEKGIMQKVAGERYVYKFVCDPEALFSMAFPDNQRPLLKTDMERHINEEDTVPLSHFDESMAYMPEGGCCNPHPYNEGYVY
Sequence of HSF1 (Q00613 whole entry): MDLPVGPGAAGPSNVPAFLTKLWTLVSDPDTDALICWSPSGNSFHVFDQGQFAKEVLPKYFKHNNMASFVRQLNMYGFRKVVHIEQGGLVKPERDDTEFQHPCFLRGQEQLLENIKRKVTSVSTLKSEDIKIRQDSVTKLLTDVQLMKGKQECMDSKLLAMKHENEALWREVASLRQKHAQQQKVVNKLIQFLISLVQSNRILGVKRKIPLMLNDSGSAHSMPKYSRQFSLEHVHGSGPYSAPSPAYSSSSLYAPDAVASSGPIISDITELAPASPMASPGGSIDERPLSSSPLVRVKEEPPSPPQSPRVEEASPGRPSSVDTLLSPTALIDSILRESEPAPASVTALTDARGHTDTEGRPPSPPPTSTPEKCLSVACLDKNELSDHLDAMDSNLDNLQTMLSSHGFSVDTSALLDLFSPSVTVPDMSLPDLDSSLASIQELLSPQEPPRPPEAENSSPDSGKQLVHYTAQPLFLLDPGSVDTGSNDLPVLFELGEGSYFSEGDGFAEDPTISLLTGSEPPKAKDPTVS
Sequence of CRX (O43186 whole entry): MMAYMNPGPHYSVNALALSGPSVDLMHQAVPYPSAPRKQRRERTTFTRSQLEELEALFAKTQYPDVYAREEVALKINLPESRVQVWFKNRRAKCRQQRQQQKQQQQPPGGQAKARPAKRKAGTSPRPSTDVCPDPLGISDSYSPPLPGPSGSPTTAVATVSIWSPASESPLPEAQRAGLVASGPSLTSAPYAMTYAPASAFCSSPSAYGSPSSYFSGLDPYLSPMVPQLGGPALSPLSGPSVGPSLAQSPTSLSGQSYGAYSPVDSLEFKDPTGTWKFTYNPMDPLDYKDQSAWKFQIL
Sequence of ETV6 (P41212 whole entry): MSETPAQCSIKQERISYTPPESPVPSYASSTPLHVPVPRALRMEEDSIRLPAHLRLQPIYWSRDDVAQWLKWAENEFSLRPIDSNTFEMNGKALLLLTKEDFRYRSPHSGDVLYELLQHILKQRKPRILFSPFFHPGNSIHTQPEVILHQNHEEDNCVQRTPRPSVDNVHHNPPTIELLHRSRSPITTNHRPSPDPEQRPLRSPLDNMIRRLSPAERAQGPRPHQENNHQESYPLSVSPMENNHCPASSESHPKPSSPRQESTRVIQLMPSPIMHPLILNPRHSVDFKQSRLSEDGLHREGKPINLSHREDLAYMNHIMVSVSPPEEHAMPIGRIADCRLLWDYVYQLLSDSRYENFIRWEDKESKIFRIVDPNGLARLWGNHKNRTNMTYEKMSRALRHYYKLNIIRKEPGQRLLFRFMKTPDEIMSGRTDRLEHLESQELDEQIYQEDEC
Sequence of ETV5 (P41161 whole entry): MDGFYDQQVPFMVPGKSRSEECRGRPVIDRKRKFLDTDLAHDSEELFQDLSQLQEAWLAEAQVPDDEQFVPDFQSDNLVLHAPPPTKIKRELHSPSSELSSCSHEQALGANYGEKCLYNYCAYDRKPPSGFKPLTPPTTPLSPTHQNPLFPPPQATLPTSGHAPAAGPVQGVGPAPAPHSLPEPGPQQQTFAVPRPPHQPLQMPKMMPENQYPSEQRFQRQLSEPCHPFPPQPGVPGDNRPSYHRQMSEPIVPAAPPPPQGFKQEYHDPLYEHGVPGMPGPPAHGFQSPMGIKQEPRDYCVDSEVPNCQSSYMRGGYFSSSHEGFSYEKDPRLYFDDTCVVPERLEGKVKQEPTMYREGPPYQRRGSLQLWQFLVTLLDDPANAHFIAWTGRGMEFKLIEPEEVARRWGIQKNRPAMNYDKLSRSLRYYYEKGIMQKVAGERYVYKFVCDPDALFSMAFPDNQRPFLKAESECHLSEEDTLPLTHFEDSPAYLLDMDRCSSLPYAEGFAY

Regarding GATTAT, the binding signal with FEV was 1.01 fold enrichment (6-mer frequency, TF over GST control); with ETV5 it was 1.03 fold enrichment (6-mer frequency, TF over GST control); in the experiment with HSF1, 2.66 fold enrichment (6-mer frequency, TF over GST control); with SPIC, 1.09 fold enrichment (6-mer frequency, TF over GST control); with ELF4, 1.14 fold enrichment (6-mer frequency, TF over GST control); with ELK4 it was 1.06 fold enrichment (6-mer frequency, TF over GST control). Also, the binding signal was 1.07 fold enrichment (6-mer frequency, TF over GST control) with ETV2; 1.16 fold enrichment (6-mer frequency, TF over GST control) in the experiment with ELF3; 4.27 fold enrichment (6-mer frequency, TF over GST control) in the experiment with CRX; 1.06 fold enrichment (6-mer frequency, TF over GST control) with ETV1; 1.06 fold enrichment (6-mer frequency, TF over GST control) in the experiment with ERF; 1.11 fold enrichment (6-mer frequency, TF over GST control) with ETV3L. For the same sequence, the binding signal was 1.04 fold enrichment (6-mer frequency, TF over GST control) in the experiment with ETS2; 1.1 fold enrichment (6-mer frequency, TF over GST control) with SPDEF; 1.18 fold enrichment (6-mer frequency, TF over GST control) with ETV7; 1.04 fold enrichment (6-mer frequency, TF over GST control) in the experiment with ELF5; 1.04 fold enrichment (6-mer frequency, TF over GST control) in the experiment with ETV3; 1.12 fold enrichment (6-mer frequency, TF over GST control) with ETV6.

Source of the values: publication PMC7862700, “An all-to-all approach to the identification of sequence-specific readers for epigenetic DNA modifications on cytosine”.
